Test results from PubChem BioAssay (Tox21).
Inconclusive results are not listed. A call without a number means that no potency is given here. Active and inactive are the calls of the source. Unless noted, calls come from the whole dose curve.

What was measured:
[1] = target: Gonadotropin-releasing hormone receptor (Homo sapiens) (UniProt P30968); assay: Human gonadotropin-releasing hormone receptor (GnRHR) small molecule agonists, calcium flux assay in GnRHR-HEK293 cells (AID 1920063); note: nearly all actives have a fitted effect of over 35% in size; note: potency is the fitted concentration of half-maximal effect
Sequence of Gonadotropin-releasing hormone receptor (Homo sapiens) (P30968 whole entry, looked up): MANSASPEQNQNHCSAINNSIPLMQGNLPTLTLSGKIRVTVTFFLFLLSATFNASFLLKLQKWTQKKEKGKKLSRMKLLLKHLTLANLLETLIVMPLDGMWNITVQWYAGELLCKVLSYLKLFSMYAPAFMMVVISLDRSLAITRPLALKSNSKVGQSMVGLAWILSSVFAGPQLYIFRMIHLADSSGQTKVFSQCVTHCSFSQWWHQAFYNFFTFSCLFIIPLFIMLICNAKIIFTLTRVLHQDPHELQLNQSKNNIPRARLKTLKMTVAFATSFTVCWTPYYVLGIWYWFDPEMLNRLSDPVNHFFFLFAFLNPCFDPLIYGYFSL
Summary of the method: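 Agonist mode: compounds at 15 concentrations, in triplicate, went onto calcium dye-loaded GnRHR-HEK293 cells. Intracellular calcium was then followed as 480/540 nm fluorescence at 1 s intervals over 3 min.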

[2] = target: KiSS-1 receptor (Homo sapiens) (UniProt Q969F8); assay: Human kisspeptin (KISS1R) small molecule agonists, calcium flux assay in KISS1R-HEK293 cells (AID 1920064; active = well fitted activation curve with a large enough effect in the repeat runs)
Sequence of KiSS-1 receptor (Homo sapiens) (Q969F8 whole entry, looked up): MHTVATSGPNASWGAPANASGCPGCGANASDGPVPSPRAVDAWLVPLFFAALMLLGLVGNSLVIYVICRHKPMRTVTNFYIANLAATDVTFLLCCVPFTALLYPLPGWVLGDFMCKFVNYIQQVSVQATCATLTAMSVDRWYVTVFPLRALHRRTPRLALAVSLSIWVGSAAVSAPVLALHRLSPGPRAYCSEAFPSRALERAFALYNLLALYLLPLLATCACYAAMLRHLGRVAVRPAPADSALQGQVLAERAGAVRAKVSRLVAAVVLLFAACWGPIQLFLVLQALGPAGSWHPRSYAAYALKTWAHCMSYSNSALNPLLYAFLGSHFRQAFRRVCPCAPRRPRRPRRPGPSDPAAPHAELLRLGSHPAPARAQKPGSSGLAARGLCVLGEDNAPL
Summary of the method: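 Agonist mode: intracellular calcium rise tracked at 1 s intervals over 3 min (480/540 nm) immediately after compound addition to dye-loaded KISS1R-HEK293 stable cells. Each compound tested at 15 concentrations in triplicate.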

[3] = G protein-coupled receptor (GPCR) small molecule agonists, calcium flux assay: HEK293 wild type cell line counter screen (AID 1920065)
Summary of the method: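 Calcium flux counter screen: compound added in agonist mode at 15 concentrations in triplicate to dye-loaded parental HEK293 cells. Fluorescence (480/540) read kinetically for 3 min; ATP served as positive control.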

[4] = p53 small molecule agonists, cell-based qHTS assay with human liver microsomes (AID 1963577); note: potency is the fitted concentration of half-maximal effect;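 for activation: p53 response element beta-lactamase reporter cells with liver microsomes plus NADPH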
Summary of the method: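 Steps: plate p53RE-bla cells, incubate 5 h at 37 C; add compound in DMSO; add microsomes (0.5 mg/mL final) and NADPH (0.5 mg/mL final); incubate 16 h at 37 C; add LiveBLAzer, 2 h RT; read fluorescence.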

[5] = p53 small molecule agonists, cell-based qHTS assay with rat liver microsomes (AID 1963578)
Summary of the method: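 Metabolic activation is supplied by rat liver microsomes with NADPH (each 0.5 mg/mL final). p53RE-bla cells incubate with compound 16 h at 37 C; reporter activity is measured by LiveBLAzer fluorescence.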

[6] = p53 small molecule agonists, cell-based qHTS assay with human liver microsomes: qHTS cell viability counter screen (AID 1963579); note: nearly all actives have a fitted effect of over 45% in size
Summary of the method: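 After the 460/530 nm beta-lactamase read, CellTiter-Glo was added to the same wells and luminescence measured after 30 min at room temperature, giving viability of p53RE-bla cells treated 16 h with compounds plus microsomes and NADPH.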

[7] = p53 small molecule agonists, cell-based qHTS assay with rat liver microsomes: qHTS cell viability counter screen (AID 1963580); note: nearly all actives have a fitted effect of over 45% in size
Summary of the method: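 Luminescent ATP readout (CellTiter-Glo, 30 min at room temperature) reports viability of p53RE-bla HCT-116 cells after 16 h at 37 C with test compounds under metabolic activation by rat liver microsomes and NADPH at 0.5 mg/mL final each.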

[8] = p53 small molecule agonists, cell-based qHTS assay (AID 1963582; active = well fitted activation curve with a large enough effect in the signal ratio in the repeat runs, not every such curve was filed as active; the % refers to the signal ratio)
Summary of the method: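 Read-out is beta-lactamase FRET fluorescence after 2 h at room temperature with LiveBLAzer B/G substrate. p53 response element-bla cells were treated 16 h at 37 C with compounds in DMSO, added 5 h after seeding.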

[9] = target: 5-hydroxytryptamine receptor 2A (Homo sapiens) (UniProt P28223); assay: 5-hydroxytryptamine receptor 2A (HTR2A) small molecule antagonists, cell-based qHTS assay (AID 1963586); note: nearly all actives have a fitted effect of over 45% in size; note: potency is the fitted concentration of half-maximal effect
Sequence of 5-hydroxytryptamine receptor 2A (Homo sapiens) (P28223 whole entry, looked up): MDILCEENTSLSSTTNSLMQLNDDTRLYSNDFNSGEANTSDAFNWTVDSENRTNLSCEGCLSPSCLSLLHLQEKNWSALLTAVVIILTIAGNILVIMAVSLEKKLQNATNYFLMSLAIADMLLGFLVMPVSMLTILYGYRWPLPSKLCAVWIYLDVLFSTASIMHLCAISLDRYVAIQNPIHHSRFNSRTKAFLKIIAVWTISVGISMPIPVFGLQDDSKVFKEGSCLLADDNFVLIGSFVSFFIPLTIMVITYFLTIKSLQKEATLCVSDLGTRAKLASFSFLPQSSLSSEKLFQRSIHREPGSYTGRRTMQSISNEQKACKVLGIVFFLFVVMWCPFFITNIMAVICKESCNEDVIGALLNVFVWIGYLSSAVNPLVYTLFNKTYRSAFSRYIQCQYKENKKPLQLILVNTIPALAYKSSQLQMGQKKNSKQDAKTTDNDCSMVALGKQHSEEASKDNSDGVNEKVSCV
Summary of the method: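 CHO cells stably expressing human HTR2A were plated for 18 h at 37 C, then loaded with calcium dye for 1 h. Compounds were preincubated 5 min at room temperature before DOI (4 nM solution) was added. Kinetic fluorescence was read for 3 min.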

[10] = target: 5-hydroxytryptamine receptor 2A (Homo sapiens) (UniProt P28223); assay: 5-hydroxytryptamine receptor 2A (HTR2A) small molecule agonists, cell-based qHTS assay (AID 1963587); note: nearly all actives have a fitted effect of over 30% in size; note: potency is the fitted concentration of half-maximal effect
Summary of the method: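 HTR2A-CHO cells, plated 18 h at 37 C/5% CO2, dye-loaded 1 h at 37 C; compounds in DMSO added by pin tool (agonist mode). Intracellular calcium flux read as kinetic fluorescence on FDSS over 2 min at 1 s intervals.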

[11] = target: Muscarinic acetylcholine receptor M1 (Homo sapiens) (UniProt P11229); assay: Cholinergic receptor muscarinic 1 (CHRM1) small molecule antagonists, cell-based qHTS assay (AID 1963588); note: nearly all actives have a fitted effect of over 40% in size
Sequence of Muscarinic acetylcholine receptor M1 (Homo sapiens) (P11229 whole entry, looked up): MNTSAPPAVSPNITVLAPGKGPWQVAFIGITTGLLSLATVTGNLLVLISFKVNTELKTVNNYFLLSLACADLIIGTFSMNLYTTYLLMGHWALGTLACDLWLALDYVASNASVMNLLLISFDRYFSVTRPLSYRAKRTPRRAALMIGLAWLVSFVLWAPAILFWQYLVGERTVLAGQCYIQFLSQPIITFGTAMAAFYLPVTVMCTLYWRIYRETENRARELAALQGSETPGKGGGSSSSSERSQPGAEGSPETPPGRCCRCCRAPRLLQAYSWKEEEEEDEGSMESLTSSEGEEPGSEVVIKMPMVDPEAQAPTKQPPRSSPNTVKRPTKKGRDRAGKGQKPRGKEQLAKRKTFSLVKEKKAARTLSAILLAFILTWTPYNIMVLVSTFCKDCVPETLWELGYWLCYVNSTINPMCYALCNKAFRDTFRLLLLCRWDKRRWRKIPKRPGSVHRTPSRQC
Summary of the method: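 Compounds were tested at 15 concentrations in three independent runs. Dye-loaded CHRM1-CHO cells were exposed 5 min at room temperature before stimulation by acetylcholine added at 50nM. Intracellular calcium was read kinetically on FDSS for 3 min.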

[12] = target: Muscarinic acetylcholine receptor M1 (Homo sapiens) (UniProt P11229); assay: Cholinergic receptor muscarinic 1 (CHRM1) small molecule agonists, cell-based qHTS assay (AID 1963589); note: nearly all actives have a fitted effect of over 35% in size
Summary of the method: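 Agonist-mode calcium-flux screen: compounds at 15 concentrations, three independent runs, were pin-transferred onto dye-loaded human CHRM1-CHO cells. Fluorescence was then recorded kinetically every second over minutes.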

[13] = target: Beta-2 adrenergic receptor (Homo sapiens) (UniProt P07550); assay: Adrenergic beta2 receptor (ADRB2) small molecule antagonists, cell-based qHTS assay (AID 1963592); note: series mostly up to about 92 µM; nearly all actives have a fitted effect of over 50% in size
Sequence of Beta-2 adrenergic receptor (Homo sapiens) (P07550 whole entry, looked up): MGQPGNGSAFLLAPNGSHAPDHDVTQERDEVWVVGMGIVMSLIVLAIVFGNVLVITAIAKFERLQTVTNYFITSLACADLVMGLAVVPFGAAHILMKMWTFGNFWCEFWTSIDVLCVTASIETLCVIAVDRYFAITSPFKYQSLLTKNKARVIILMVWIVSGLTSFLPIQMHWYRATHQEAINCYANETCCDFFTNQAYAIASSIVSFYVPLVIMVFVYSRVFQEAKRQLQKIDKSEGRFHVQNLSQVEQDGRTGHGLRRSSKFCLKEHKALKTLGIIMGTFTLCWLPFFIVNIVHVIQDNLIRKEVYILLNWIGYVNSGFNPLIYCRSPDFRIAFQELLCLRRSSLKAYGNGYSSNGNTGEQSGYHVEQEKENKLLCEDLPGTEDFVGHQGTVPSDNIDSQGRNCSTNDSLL
Summary of the method: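 Assay format: CHO-ADRB2 cells, 18-20hr seeding at 37C/5% CO2, then compound plus 1nM isoproterenol agonist mix for 0.5hr RT. Homogeneous time-resolved fluorescence cAMP detection after 1hr, expressed as 665/615 nm ratio.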

[14] = target: D(2) dopamine receptor (Homo sapiens) (UniProt P14416); assay: Dopamine D2 receptor (DRD2) small molecule agonists, cell-based qHTS assay (AID 1963594); note: nearly all actives have a fitted effect of over 35% in size
Sequence of D(2) dopamine receptor (Homo sapiens) (P14416 whole entry, looked up): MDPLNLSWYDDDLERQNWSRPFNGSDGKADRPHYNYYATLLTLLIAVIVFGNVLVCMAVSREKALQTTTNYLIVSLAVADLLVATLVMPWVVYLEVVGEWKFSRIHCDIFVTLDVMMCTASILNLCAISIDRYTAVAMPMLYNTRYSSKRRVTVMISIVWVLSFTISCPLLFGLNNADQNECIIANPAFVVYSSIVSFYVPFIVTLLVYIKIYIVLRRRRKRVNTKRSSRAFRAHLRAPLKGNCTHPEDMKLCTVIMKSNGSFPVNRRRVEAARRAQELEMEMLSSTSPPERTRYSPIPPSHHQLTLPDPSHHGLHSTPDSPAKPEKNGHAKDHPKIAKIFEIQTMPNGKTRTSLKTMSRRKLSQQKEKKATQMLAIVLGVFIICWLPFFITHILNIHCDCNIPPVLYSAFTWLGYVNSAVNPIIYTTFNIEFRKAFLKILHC
Summary of the method: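 HEK293 cells stably expressing DRD2 were cultured 24 h at 37 C, then given Ro20-1724 (0.1 mM final) and compounds for 10 min at room temperature. NKH477 (200nM) was then added for 30 min. cAMP was read by HTRF.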

[15] = target: D(2) dopamine receptor (Homo sapiens) (UniProt P14416); assay: Dopamine D2 receptor (DRD2) small molecule antagonists, cell-based qHTS assay (AID 1963595; active = well fitted inhibition curve with a large enough effect in the signal ratio in the repeat runs, with a control signal flat; the % refers to the signal ratio)
Summary of the method: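 HTRF cAMP read-out at 665 and 620 nm emission (340 nm excitation). Antagonist mode: compounds were tested against 12 nM quinpirole in DRD2-HEK293 cells, with 200 nM NKH477 raising cAMP and 0.1 mM Ro20-1724 blocking its breakdown.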

[16] = cAMP Responsive Elements (CRE) small molecule antagonists, cell-based qHTS assay (AID 1963591; active = well fitted inhibition curve with a large enough effect in the signal ratio in the repeat runs, not every such curve was filed as active; the % refers to the signal ratio)
Summary of the method: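 Antagonist mode: compounds are added alongside the adenylyl cyclase activator NKH477 (0.25 uM final) to CRE-bla HEK293T cells for 3 h. LiveBLAzer FRET substrate, 2 h at room temperature, reports bla expression.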

[17] = Nuclear factor erythroid 2-related factor 2/antioxidant responsive element (Nrf2/ARE) small molecule agonists: luciferase reporter gene qHTS assay in human keratinocytes (AID 1919969); note: nearly all actives have a fitted effect of over 35% in size; note: potency is the fitted concentration of half-maximal effect
[18] = p53 small molecule agonists, cell-based qHTS assay: qHTS cell viability counter screen (AID 1963581); note: nearly all actives have a fitted effect of over 45% in size
Summary of the method: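 Counter screen read by CellTiter-Glo luminescence (ATP content, 30 min at room temperature), run in the same wells as the beta-lactamase reporter read. HCT-116 p53RE-bla cells saw compounds for 16 h at 37 C.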

[19] = cAMP Responsive Elements (CRE) small molecule agonists, cell-based qHTS assay (AID 1963590)
Summary of the method: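 Agonist mode: compound added to CRE-bla HEK 293T cells (2,000/well, 18 h after plating) for 3 h at 37 C/5% CO2. Reporter activity detected via FRET beta-lactamase substrate, 2 h room-temperature loading.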

[20] = target: Beta-2 adrenergic receptor (Homo sapiens) (UniProt P07550); assay: Adrenergic beta2 receptor (ADRB2) small molecule agonists, cell-based qHTS assay (AID 1963593);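 note: CHO cells stably overexpressing human ADRB2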
Summary of the method: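 CHO cells stably over-expressing ADRB2 were plated overnight at 37C, then dosed with compounds plus a stimulation mix containing 100uM IBMX and 25uM Ro-20-1724 for 0.5hr at room temperature. cAMP was measured by HTRF competition, 1hr.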

| Compound | Potency [1] | Potency [2] | Potency [3] | Potency [4] | Potency [5] | Potency [6] | Potency [7] | Potency [8] | Potency [9] | Potency [10] | Potency [11] | Potency [12] | Potency [13] | Potency [14] | Potency [15] | Potency [16] | Potency [17] | Potency [18] | Potency [19] | Potency [20] |
| --- | --- | --- | --- | --- | --- | --- | --- | --- | --- | --- | --- | --- | --- | --- | --- | --- | --- | --- | --- | --- |
| Nc1ccccc1C(=O)Oc1ccc2ccccc2c1 | inactive | inactive | inactive | inactive | inactive | inactive | inactive | inactive | inactive | inactive | inactive | inactive | inactive | inactive | inactive |  |  |  |  |  |
| O=C1C(=O)c2cccc3cccc1c23 | inactive | inactive | inactive | inactive | inactive |  | inactive |  | inactive | inactive | inactive | inactive | inactive | inactive | inactive | inactive |  |  |  |  |
| CS/C(C)=N/OC(=O)N(C)SN(C)C(=O)O/N=C(\C)SC |  | inactive |  |  |  | inactive | inactive | inactive | inactive | 43.6 µM (active) | inactive | inactive | inactive | inactive | inactive | inactive | 68.6 µM (active) | inactive | inactive | inactive |
| O=C1CC[C@@]2(O)[C@H]3Cc4ccc(O)c5c4[C@@]2(CCN3CC2CC2)[C@H]1O5 | inactive | inactive | inactive | inactive | inactive | inactive |  | inactive |  |  |  |  | inactive | inactive | inactive | inactive |  | inactive | inactive | inactive |
| O=S1(=O)OCC2C(CO1)C1(Cl)C(Cl)=C(Cl)C2(Cl)C1(Cl)Cl (stereo not drawn) |  | inactive | inactive |  | inactive |  | inactive |  | inactive |  | inactive | inactive | inactive | inactive | inactive |  | 24.3 µM (active) | inactive |  | inactive |
| NC(=O)CS(=O)C(c1ccccc1)c1ccccc1 (stereo not drawn) |  | inactive | inactive |  |  |  | inactive | inactive |  |  |  |  |  | inactive | inactive |  | inactive | inactive | inactive |  |
| COP(=O)(OC)O/C(=C\Cl)c1cc(Cl)c(Cl)cc1Cl |  |  | inactive | 40.8 µM (active) |  | inactive |  | inactive |  |  | inactive | inactive | inactive | inactive | inactive |  | 68.6 µM (active) | inactive | inactive | inactive |
| O=C1c2ccccc2C(=O)C1C(=O)C(c1ccccc1)c1ccc(Cl)cc1 (stereo not drawn) | 17.4 µM (active) | inactive | inactive | inactive | inactive |  | inactive | inactive | 4.21 µM (active) | 49 µM (active) |  | inactive | inactive | inactive | inactive |  |  |  |  |  |
| CCOCCOC(C)=O | inactive | inactive | inactive |  | inactive |  |  | inactive |  | inactive |  | inactive |  | inactive |  |  |  |  | inactive |  |
| Oc1c(Cl)cc(Cl)cc1Cl |  |  |  |  |  |  |  |  | inactive | inactive | inactive | inactive | inactive | inactive | inactive |  |  |  |  |  |
| O=C(O)/C=C\C(=O)O |  |  |  | inactive | inactive | inactive | inactive | inactive |  |  |  |  |  |  |  |  |  | inactive |  |  |
| O=[N+]([O-])O.O=[N+]([O-])O.[Cd] | inactive | inactive | inactive |  |  | inactive | inactive |  |  | 38.9 µM (active) | inactive | inactive | inactive | inactive |  |  |  | inactive | inactive |  |
| CCCCC(CC)COC(=O)c1ccccc1C(=O)OCC(CC)CCCC (stereo not drawn) | inactive |  | inactive | inactive | inactive | inactive | inactive |  |  |  |  |  | inactive |  | inactive |  |  |  |  |  |
| CSCC[C@H](NC(=O)[C@H](Cc1c[nH]c2ccccc12)NC(=O)CCNC(=O)OC(C)(C)C)C(=O)N[C@@H](CC(=O)O)C(=O)N[C@@H](Cc1ccccc1)C(N)=O |  |  |  |  |  |  |  |  | inactive | inactive | inactive | inactive |  |  |  |  |  |  |  |  |
